Compound activity as filed in PubChem.
hcGAS lum: blocks human cGAS activity. hit rate 0.081% among 290,000. inhibition, % at 12.5 µM. AID 1259398. recombinant h-cGAS, ATP depletion, Kinase-Glo luminescence. Q8N884
Target sequence (Q8N884 whole entry, looked up): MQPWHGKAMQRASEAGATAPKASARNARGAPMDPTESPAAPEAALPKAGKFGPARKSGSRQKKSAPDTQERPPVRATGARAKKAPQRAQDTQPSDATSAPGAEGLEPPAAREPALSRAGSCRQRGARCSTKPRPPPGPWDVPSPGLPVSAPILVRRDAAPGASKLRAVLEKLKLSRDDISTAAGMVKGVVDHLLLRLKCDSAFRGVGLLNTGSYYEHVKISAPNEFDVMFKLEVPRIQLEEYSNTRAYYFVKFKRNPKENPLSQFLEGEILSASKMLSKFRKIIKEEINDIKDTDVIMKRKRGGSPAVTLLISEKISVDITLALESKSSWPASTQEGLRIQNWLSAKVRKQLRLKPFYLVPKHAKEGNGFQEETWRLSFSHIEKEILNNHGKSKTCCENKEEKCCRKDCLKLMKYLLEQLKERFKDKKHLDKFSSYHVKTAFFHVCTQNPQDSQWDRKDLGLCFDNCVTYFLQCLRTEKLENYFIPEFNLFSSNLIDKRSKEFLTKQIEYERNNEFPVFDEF
NPYLR7 ag: activates Aedes aegypti NPYLR7 receptor. HEK293T NPYLR7/Galpha15, GCaMP6s calcium fluorescence. activation, % at 10 µM. hit rate 0.15% among 270,000. AID 1259423; in the data active means activation above about 40%
mcGAS lum: mouse cGAS inhibition by luminescence. Q8C6L5. recombinant cGAS, Kinase-Glo ATP depletion luminescence. inhibition, % at 12.5 µM. hit rate 0.15% among 160,000
A number is an active result; n = inactive; x = not tested or not shown; + = active, no number; ! = repeats disagree. Shown are actives, neighbours in structure and some others; about 0.24% of the full set was active somewhere. Unless noted, no stated cut-off is given here; in the data, active means inhibition above about 40%; inactive means the rest.

SMILES | hcGAS lum | NPYLR7 ag | mcGAS lum
CCOC(=O)Cn1c(=O)c2c(nc3n(-c4ccc(Br)cc4)c(C)cn23)n(C)c1=O | n | n | n
COc1ccc(-c2cc(C(=O)NC3CCN(Cc4ccccc4)CC3)c(C)n2-c2ccccc2)cc1 | n | n | n
CCn1cnnc1SC(C)C(=O)Nc1ccc(C)c(F)c1 (centres undefined) | n | n | x
CCOc1cc(-c2nn(CN3CCOCC3)c(=S)o2)cc(OCC)c1OCC | n | n | x
Cc1oc(-c2cccs2)nc1-c1nccn1Cc1noc(C(C)C)n1 | n | x | n
CC(C)(CCl)C(=O)N(CCCN1CCOCC1)CC(=O)N(Cc1ccc(F)cc1)Cc1ccco1 | n | x | n
CCc1cccc2c(C(CC(=O)NCCCN3CCOCC3)c3cccc(C(F)(F)F)c3)c[nH]c12 (centres undefined) | n | x | n
O=C1C(=Cc2ccco2)Sc2ccccc21 | n | n | x
Cc1ccc(F)cc1CC(=O)NC1C=CS(=O)(=O)C1 (centres undefined) | n | n | n
CCOC(=O)c1nn(-c2ccccc2)c(=O)cc1NCc1ccc(Cl)cc1 | n | n | x
CN(Cc1ccc(Br)cc1)C(=O)CCl | n | n | 41.7
CCOc1cc2c(cc1N)OC(C)C2 (centres undefined) | n | n | n
CC(C)NC[C@@H](O)c1ccc(O)c(O)c1 | n | n | n
COc1ccc(NC[C@@H]2C=C(C)[C@H](Cc3nnc(C)o3)C[C@H]2C(C)C)cn1 | n | 55 | n
N#CC(=Cc1ccc(C#N)cc1)c1nnc2n1CCCCC2 | n | n | 43.8
N#CC=CN1CCc2ccccc2C1 | n | n | x
CC(Cl)C(=O)Nc1nnc(SCCCOc2ccccc2)s1 (centres undefined) | n | n | n
Cc1ccnc(SCc2cc(=O)c(OC(=O)Cc3cccc4ccccc34)co2)n1 | n | n | 59.9
CC(c1cccs1)N(C)C(=O)CCn1nnc2ccccc21 (centres undefined) | n | n | n
COc1ccc(C=C(C#N)C(=O)c2ccc(OC)cc2)cc1 | n | n | n
O=C1C2C3C=CC(CC3)C2C(=O)N1/N=C\c1cc([N+](=O)[O-])c(O)cc1O (centres undefined) | n | n | 66
CN(c1ccccc1)S(=O)(=O)c1cccc(NC(=O)CCl)c1 | n | n | 55.2
Cc1[nH]ccc2c1[nH]c1cc(=O)ccc12 | 49.0! | n | 43.3
O=C(COc1ccccc1)N1CCCC(CNS(=O)(=O)c2cccs2)C1 (centres undefined) | n | 57! | n
C#C[C@]1(O)CCC2C3CCC4=CC(=O)CC[C@@H]4C3CCC21CC (some centres undefined) | n | n | x
SMILES | hcGAS lum | NPYLR7 ag | mcGAS lum
Fc1ccc(SCc2nnnn2Cc2cccc(C(F)(F)F)c2)c(F)c1 | n | x | n
COCC(=O)N1CCCC(C(=O)NC2CCCC[C@H]2NC(=O)c2ccccc2)C1 (some centres undefined) | n | x | n
Cc1cccn2c(=O)c(C(=O)NCc3c(F)cccc3F)c(O)nc12 | n | n | n
Cc1cc(C)n(-c2nc3c(c(=O)n2CC(=O)NC2CCCCC2)CCCC3)n1 | n | x | n
O=C(CCCc1cccs1)N1CCCC(CNS(=O)(=O)c2cccs2)C1 (centres undefined) | n | n | x
COc1cc(OC)cc(C2SCCN2C(=O)Nc2ccc(F)cc2F)c1 (centres undefined) | n | n | n
CCN1CCN(C2=CC3=CC(=C(C#N)C#N)CCC3CC2)CC1 (centres undefined) | n | + | n
Cc1cc(C)nc(SCc2cc(=O)c(OC(=O)Cc3cccc4ccccc34)co2)n1 | n | n | 68.2
Cn1c(C(C#N)=Cc2c(F)c(F)c(F)c(F)c2F)nc2ccccc21 | n | 141.8 | x
COc1ccc(C(=O)N2CCN(C(C(=O)Nc3cc(OC)cc(OC)c3)C3CCCC3)CC2)cc1 (centres undefined) | n | n | n
CCC(CO)[n+]1c(C)cc(C=C2Sc3ccccc3N2Cc2ccccc2)cc1C (centres undefined) | n | 150.5 | x
O=C(O)c1cc(O)c2c(O)c3c(O[C@H]4O[C@H](CO)[C@@H](O)[C@H](O)[C@H]4O)cccc3c(-c3c4cc(C(=O)O)cc(O)c4c(O)c4c(O[C@H]5O[C@H](CO)[C@@H](O)[C@H](O)[C@H]5O)cccc34)c2c1 | 42.4! | n | x
COc1ccc(NC(=O)N(CCC(C)C)Cc2ccc(OS(C)(=O)=O)cc2)cc1 | n | n | n
CCN(CC)c1ccc(/C=C2/SC(=S)N(CC(=O)O)C2=O)cc1 | n | 42.1 | n
CC(=O)Nc1cc(NC(C)=O)cc(C(=O)Nc2ccc(C(C)(C)C)cc2)c1 | n | n | x
CCN1C(=O)/C(=C/c2ccc(N(C)C)cc2)SC1=S | n | n | n
Cc1ccccc1/C=C1\Oc2c(ccc3c2CN(C2CCS(=O)(=O)C2)CO3)C1=O (centres undefined) | n | n | n
N#CC(C#N)=C1C=C2CC(=NCc3ccccc3)CCC2CC1 (centres undefined) | n | n | x
COc1ccc(/C=C2\Oc3c(ccc4c3CN(CC3CCCO3)CO4)C2=O)cc1 (centres undefined) | n | 63.7 | n
CCc1nc(SCc2ncc(C(C)(C)C)o2)n[nH]1 | n | n | x
Oc1[nH]c(=S)sc1C=Nc1ccccc1 | n | n | 57.2
COc1ccc(-c2nnc(C[C@@H]3C[C@@H](C(C)C)[C@H](CNc4ccccn4)C=C3C)o2)cc1 | n | n | n
CC(C)C(=O)N1CCC(C(=O)Nc2ccc(NC(=O)CN3CCOCC3)cc2)CC1 | n | n | x
COc1cc([N+](=O)[O-])ccc1-c1ccc(/C=C2/NC(=S)NC2=O)o1 | n | n | n
COc1ccc(C=C2SC(=O)N(CCNC(=O)c3ccc(C)o3)C2=O)cc1OC | n | n | x
SMILES | hcGAS lum | NPYLR7 ag | mcGAS lum
O=C(O)CN1C(=O)/C(=C\c2ccc(I)cc2)SC1=S | n | n | n
Cc1cc(C)nc(SCc2cc(=O)c(OC(=O)Cc3cccs3)co2)n1 | n | n | n
COc1ccc(-c2coc3cc(O)ccc3c2=O)c(O)c1O | 50.8 | x | 68.0
O=C1C(=Cc2ccccc2O)NC(=S)N1Cc1ccco1 | n | 80.1 | n
Cc1cc(C)nc(SCc2cc(=O)c(OC(=O)C3c4ccccc4Oc4ccccc43)co2)n1 | n | n | 92.8
Cc1c(F)cccc1S(=O)(=O)Nc1ccc(C(C)(C)C(=O)O)cc1 | n | n | x
COc1ccc(C=CC(=O)c2cccs2)cc1O | n | n | 55
N#CC1C(=N)Oc2cc(N)ccc2C1c1ccccc1I (centres undefined) | n | n | x
CC(C)Oc1nc(-c2ccco2)n(-c2ccc(N)cc2)n1 | n | n | x
c1ccc(-c2ccccc2NCc2nnnn2C2CC2)cc1 | n | n | x
Cc1cc(C(=S)N=P(N(C)C)(N(C)C)N(C)C)c(C)n1-c1ccccc1 | n | n | x
CC(Cc1cnccn1)NC(=O)CC(=O)NC12CC3CC(CC(C3)C1)C2 (centres undefined) | n | x | n
CN1CCN(C(=O)C2=COC3=NC(=O)N(Cc4ccccc4C(F)(F)F)CCN23)CC1 | n | n | x
